# High-throughput results as filed in PubChem BioAssay.
# Shown are actives, neighbours in structure and some others; about 19% of the full set was active somewhere.
# IL-1B inflam inh: blocks inflammasome-driven IL-1 beta release; activity change, % at 57.5 µM; THP-1 LPS/ATP IL-1B secretion, AlphaLISA, 16 h; hits give low values; actives 4.7% (n = 360,000); in the data active = activity change below about -50%; inconclusive = mostly about -30% to -49%
#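 Secreted IL-1B measured by AlphaLISA bead assay after 16 h compound exposure of THP-1 cells; compounds (final up to 57.5 uM) added 1 h before LPS (250 ng/mL) and ATP (1.25 mM) stimulation; lower signal means less secretion.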
# HT1080 IDH1KD tx: kills HT-1080 cells with IDH1 knockdown; HT-1080 IDH1 knockdown viability, ATP luminescence, 48 h; Potency, µM (titrated, usually from 46.1 µM), inactives show at the top dose activity, negative = toxicity, usual class: cytotoxic; actives 2% (n = 360,000);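 note: potency is the fitted concentration of half-maximal effect; 0% = DMSO wells and -100% = cell-free medium wells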
#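 IDH1KD HT-1080 cells, 750/well, RPMI + 5% FBS; compound pinned after 2 h settling; 48 h, 37 °C; CellTiter-Glo luminescence; % activity normalised to DMSO and no-cell wells; curves fitted, classed by r2 and efficacy.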
# TDP1 cell CPT: DT40-hTDP1 cell growth loss with CPT | chicken DT40 Tdp1-/-;hTDP1 cells + 20 nM CPT, ATP luminescence, 48 h | Potency, µM (highest dose often 46.2 µM), inactives show at the highest dose activity change, negative = growth inhibition, hits mostly inhibitors | actives 12% (n = 420,000); note: potency is the fitted concentration of half-maximal effect; nearly all actives have a fitted effect of over 55% in size
#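 Chicken DT40 Tdp1-/- cells stably complemented with human TDP1 were seeded at 400 cells/well in medium containing 20 nM camptothecin, exposed to pin-transferred compounds, and grown at 37 °C for at least 48 hr. Viability was read as ATP luminescence.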
# TDP1 cell noCPT: qHTS for Inhibitors of human tyrosyl-DNA phosphodiesterase 1 (TDP1): qHTS in cells in absence of CPT. DT40 Tdp1-/- hTDP1 cells, no CPT, ATP luminescence, 48 h. Potency, µM (titrated, usually from 46.2 µM), for the others: at the highest dose activity change, negative = growth inhibition, hits mostly inhibitors. actives 15% (n = 420,000); note: potency is the fitted concentration of half-maximal effect; nearly all actives have a fitted effect of over 55% in size
#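 Growth of hTDP1-complemented DT40 Tdp1-knockout cells is measured by ATP luminescence after at least 48 hr compound exposure at 37 °C, with DMSO substituting for the 20 nM CPT used in the parallel screen.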
# HT1080-NT tox: kills 2HG-producing HT-1080-NT fibrosarcoma cells; AID 686970; actives 1.6% (n = 360,000); HT-1080-NT fibrosarcoma viability, CellTiter-Glo ATP luminescence, 48 h; Potency, µM (highest dose often 46.1 µM), inactives show at the highest dose activity, negative = less viability, hits mostly cytotoxic;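 note: NT is the 2HG producing partner of a matched IDH1 knockdown line; potency is the fitted concentration of half-maximal effect; 0% = DMSO-treated cells and -100% = media-only wells without cells; nearly all actives have a fitted effect of over 55% in size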
#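 HT-1080-NT fibrosarcoma cells (2HG-overproducing), 750 cells/well in RPMI with 5% FBS, dosed after 2 h and incubated 48 h at 37C. CellTiter-Glo luminescence normalized to DMSO and no-cell wells; concentration-response curves fitted and classed.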
# * = called active by the depositor; u = inconclusive; x = not tested or not shown. Unless noted, calls come from the whole dose curve; as a rule, active = well fitted curve in the direction sought with a large enough effect; inconclusive = small, poorly fitted or top-dose-only effect, or another doubt; inactive = no such curve, though single readings can be large; an effect the other way counts as inactive or inconclusive. Unless noted, % is set by controls: 0 for no effect and ±100 for the full control effect.
SMILES,IL-1B inflam inh,HT1080 IDH1KD tx,TDP1 cell CPT,TDP1 cell noCPT,HT1080-NT tox
Cc1nc(-c2ccc(S(=O)(=O)N3CCN(c4cccc(C(F)(F)F)c4)CC3)cc2)co1,x,x,u,18µM*,x
O=C1N(Cc2cccc(Cl)c2)C[C@@H]2C[C@@H](c3c[nH]c4ccccc34)N3CCC[C@@]123,-20,-18%,u,15µM*,u
N=c1c2c(ncn1CCCO)Oc1c(ccc3ccccc13)C2c1ccccc1 (stereo unspecified),-28,-30%,u,u,u
COc1ccc(S(=O)(=O)CC(=O)Nc2nnc(C(F)(F)F)s2)cc1,3,15%,-2%,15%,5%
C=C(C)C(=O)N1CCN(C(=O)C(=C)C)c2ccccc21,22,2%,0%,-5%,-10%
CC(=O)c1ccc(C(=O)N2CCc3c([nH]c4ccccc34)C2c2cccc(C)n2)s1 (stereo unspecified),-67*,u,23µM*,15µM*,-21%
O=C(Nc1ccc(Br)cc1)c1ccc(F)c(S(=O)(=O)NC2CCCCCC2)c1,x,x,2.9µM*,1.6µM*,x
Cn1c(SCC(=O)c2cc(Cl)c(Cl)s2)nnc1-c1ccco1,x,1%,5%,-30%,-1%
COc1cc([N+](=O)[O-])ccc1NC(=O)N1CCN(c2cc(-c3noc(C)n3)ccc2C)CC1,x,x,-23%,u,x
O=C(Nc1cc(-c2nc3cc(Cl)ccc3o2)ccc1Cl)c1cccc2ccccc12,x,x,1%,-7%,x
COc1ccc(Br)cc1C(=O)Nc1cccc(NC(=O)c2ccco2)c1,-21,-10%,u,18µM*,-18%
CCN(CC)S(=O)(=O)c1cc(NC(=S)NC(=O)C2CCCC2)ccc1C,-18,-19%,23µM*,18µM*,-11%
CC(=O)Nc1cccc(NC(=O)C2(c3cccs3)CCOCC2)c1,x,x,-1%,-7%,x
Cc1cc(/C=C(\C#N)C(=O)N2CCOCC2)c(C)n1C1CCCC1,0,-2%,u,12µM*,9%
Cc1ccc(NC2CCCN(C(=O)CCCN3CCCCC3=O)C2)cc1C (stereo unspecified),-14,7%,-2%,-8%,2%
Cc1ccccc1NC(=O)NNC(=O)CCc1ccccc1,-21,2%,1%,4%,5%
CN(C)/C=C/C(=O)C(F)(F)F,-5,7%,9%,-3%,12%
Cc1nc2cc(-c3ccccc3)nn2c(C)c1CCC(=O)NCc1ccco1,-3,-1%,-3%,-19%,-1%
CC(C)NC(=O)N(C)C[C@@H]1Oc2cc(Br)ccc2S(=O)(=O)N([C@@H](C)CO)C[C@H]1C,-2,8%,4%,3%,5%
CCC1=Nc2cc(C(=O)NCCN3CCOCC3)ccc2Sc2ccccc21,-12,-4%,-3%,-2%,0%
COc1ccc(-c2cc(C(F)(F)F)nc(SCCC(=O)NCc3ccccc3)n2)cc1,-16,-16%,u,18µM*,-18%
COc1ccc(-c2cc(C(=O)N3CCN(S(=O)(=O)c4ccccc4)CC3)[nH]n2)cc1,-27,-8%,21µM*,u,-1%
Cc1ccccc1N1CCN(c2ncnc3scc(-c4cccs4)c23)CC1,-10,-16%,13µM*,9.2µM*,3%
CCOC(=O)N1CCN(c2nc3ccccc3nc2C(C#N)C(=O)NCCc2ccccc2)CC1 (stereo unspecified),-2,14%,16µM*,21µM*,15%
CCOC(=O)[C@]12CCCC=C1N(Cc1ccc(Cl)cc1Cl)C(=O)[C@H](CC(=O)N1CCOCC1)C2,8,2%,u,15µM*,-3%
C=CCNCc1ccccc1[N+](=O)[O-],51,1%,-18%,-14%,14%
